Assay outcomes deposited in PubChem BioAssay by several laboratories.
CTSL1 counter-1 – counter-screen for PFM18AAP inhibitors: inhibitors of F. hepatica cathepsin L1. recombinant F. hepatica cathepsin L1, Z-Leu-Arg-MCA fluorescence. inhibition, % at 5.96 µM. 0.49% of 300,000 active. AID 1906;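 active = inhibition above the mean of all tested compounds plus 3 SD, set per screening campaign, cut at about 17% in these data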
Rin1 Abl inh – inhibitors of human Rin1-Abl protein interaction; AID 588664; P00519+Q13671; TR-FRET Rin1/Abl binding, biochemical; 0.4% of 360,000 active; inhibition, % at 7.35 µM; in the data active = inhibition above about 5%, passing the limit was not always enough
Calb FLC – affects C. albicans growth with fluconazole; AID 1979; 0.57% of 300,000 active; growth inhibition, % (test concentration not listed); C. albicans CaCi-2 (fluconazole-resistant clinical isolate) + fluconazole, Alamar Blue growth, 48 h;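 active = growth inhibition above about 58% in most replicates, limit read from the data, passing the limit was not always enough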;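 note: all wells also contain fluconazole at 8 µg/ml as a sub-toxic cotreatment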
PfM18AAP inh-1 – PfM18AAP enzyme inhibition | recombinant PfM18AAP, H-Glu-NHMec fluorogenic cleavage | inhibition, % at 7.35 µM | 1.2% of 290,000 active;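 active = inhibition above the campaign mean inhibition over all tested compounds plus 3 SD, cut at about 28% in these data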
PfM18AAP inh-2 – confirmation of Plasmodium falciparum M18 aspartyl aminopeptidase inhibitors; 28% of 2,400 active; inhibition, % at 7.35 µM; AID 2170; shares compounds with PfM18AAP inh-1; recombinant PfM18AAP, H-Glu-NHMec fluorogenic cleavage;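 active = mean inhibition over replicate wells above the hit cutoff set for the earlier primary screen, cut at about 29% in these data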
CTSL1 counter-2 – Cathepsin L (human) inhibition, confirmation. shares compounds with PfM18AAP inh-1. purified cathepsin L1, Z-Leu-Arg-MCA fluorescence. inhibition, % at 5.96 µM. 2,400 tested, under 10 active. AID 2178;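 active = average inhibition across replicates above the hit cutoff set in the earlier primary screen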
Target sequence (P07711 whole entry, looked up): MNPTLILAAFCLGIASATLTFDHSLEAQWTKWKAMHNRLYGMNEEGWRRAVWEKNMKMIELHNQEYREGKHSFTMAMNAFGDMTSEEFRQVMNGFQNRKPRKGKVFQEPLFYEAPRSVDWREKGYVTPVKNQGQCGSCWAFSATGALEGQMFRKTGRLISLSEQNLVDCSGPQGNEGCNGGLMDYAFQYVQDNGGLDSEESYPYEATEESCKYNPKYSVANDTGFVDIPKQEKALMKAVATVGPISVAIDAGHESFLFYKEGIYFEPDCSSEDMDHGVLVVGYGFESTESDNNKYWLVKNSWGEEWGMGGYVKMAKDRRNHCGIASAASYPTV
Hits are given with their value. Rows were chosen to be rich in hits. Some 2.1% of all compounds tested hit in one or more screens of this group.

Results for O=C(CCNC(=O)c1ccccc1)Oc1ccc([N+](=O)[O-])cc1 ?
CTSL1 counter-1: inactive; Rin1 Abl inh: inactive; Calb FLC: inactive; PfM18AAP inh-1: inactive

What do the screens show for `O=C(Nc1ncn[nH]1)c1ccccc1Br`?
CTSL1 counter-1: inactive; Rin1 Abl inh: inactive; Calb FLC: inactive; PfM18AAP inh-1: 38; PfM18AAP inh-2: 44; CTSL1 counter-2: inactive

How did CCOC(=O)Cc1nnc(NC(=O)c2ncn[nH]2)s1 do in these assays?
CTSL1 counter-1: inactive; Rin1 Abl inh: inactive; Calb FLC: inactive; PfM18AAP inh-1: 46; PfM18AAP inh-2: inactive; CTSL1 counter-2: inactive

Results for O=C(O)/C=C/C(=O)NCc1cn(-c2ccccc2)nc1-c1cccc(Br)c1 ?
CTSL1 counter-1: inactive; Rin1 Abl inh: inactive; Calb FLC: inactive; PfM18AAP inh-1: 36; PfM18AAP inh-2: inactive; CTSL1 counter-2: inactive

Results for COCc1nc2sc(C)c(C)c2c(=O)[nH]1 ?
CTSL1 counter-1: inactive; Rin1 Abl inh: inactive; Calb FLC: inactive; PfM18AAP inh-1: inactive

How did COc1ccc(S(=O)(=O)N2CCOCC2)cc1NC(=O)COC(=O)c1ccc([N+](=O)[O-])s1 do in these assays?
Rin1 Abl inh: inactive

What do the screens show for `OCCN1CCN(c2ncnc3c2ncn3[C@H]2CN(Cc3ccc(F)cc3)C[C@@H](CO)O2)CC1`?
Rin1 Abl inh: inactive

Results for CCOC(=O)Cc1nnc(NC(=O)CCc2ccccc2)s1 ?
CTSL1 counter-1: inactive; Rin1 Abl inh: inactive; Calb FLC: inactive; PfM18AAP inh-1: inactive

What do the screens show for `CCOC(=O)NC1(NC2CCCCC2)Oc2ccccc2O1`?
CTSL1 counter-1: inactive; Rin1 Abl inh: inactive; Calb FLC: inactive; PfM18AAP inh-1: 55; PfM18AAP inh-2: 35; CTSL1 counter-2: inactive

What do the screens show for `COC(=O)c1c(C)n(-c2ccc(C)cc2)c2ccc(O)cc12`?
CTSL1 counter-1: inactive; Rin1 Abl inh: inactive; Calb FLC: inactive; PfM18AAP inh-1: inactive

What do the screens show for `O=C1CC(Nc2ccc(N3CCOCC3)cc2)C(=O)N1c1cccc(C(F)(F)F)c1` (centres undefined)?
CTSL1 counter-1: inactive; Rin1 Abl inh: inactive; Calb FLC: inactive; PfM18AAP inh-1: inactive

What do the screens show for `CN(C)c1ccc(C(=S)NC2CCCCC2)cc1`?
CTSL1 counter-1: inactive; Rin1 Abl inh: inactive; Calb FLC: inactive; PfM18AAP inh-1: 33; PfM18AAP inh-2: inactive; CTSL1 counter-2: inactive

Results for CCOC(=O)COc1ccc(C(c2c(C)[nH][nH]c2=O)c2c(C)[nH][nH]c2=O)cc1 ?
CTSL1 counter-1: inactive; Rin1 Abl inh: inactive; Calb FLC: inactive; PfM18AAP inh-1: 34; PfM18AAP inh-2: inactive; CTSL1 counter-2: inactive

Results for CN(CC1CCCN(CCc2ccc(F)cc2)C1)C(=O)CCC(N)=O (centres undefined) ?
CTSL1 counter-1: inactive; Rin1 Abl inh: inactive; Calb FLC: inactive; PfM18AAP inh-1: inactive

What do the screens show for `O=C1c2ccccc2S(=O)(=O)c2cc(N3CCc4ccccc4C3)ccc21`?
CTSL1 counter-1: inactive; Calb FLC: inactive

How did CCc1ccc(C)[n+](CC(=O)c2cccs2)c1 do in these assays?
CTSL1 counter-1: inactive; Rin1 Abl inh: inactive; Calb FLC: inactive; PfM18AAP inh-1: inactive

What do the screens show for `Cc1[nH]c(=S)c(C#N)c(C)c1CCC#N`?
CTSL1 counter-1: inactive; Rin1 Abl inh: inactive; Calb FLC: inactive; PfM18AAP inh-1: 38.0; PfM18AAP inh-2: 37.2; CTSL1 counter-2: inactive

What do the screens show for `Cc1ccc(NC(=O)CC2SCCNC2=O)cc1Cl` (centres undefined)?
CTSL1 counter-1: inactive; Rin1 Abl inh: inactive; Calb FLC: inactive; PfM18AAP inh-1: inactive

What do the screens show for `O=C(O)CCOc1ccc2c(c1)OCCO2`?
CTSL1 counter-1: inactive; Rin1 Abl inh: inactive; Calb FLC: inactive; PfM18AAP inh-1: 63.3; PfM18AAP inh-2: inactive; CTSL1 counter-2: inactive

How did Cc1ccc(C(=O)N2CCCC2)cc1S(=O)(=O)N1CCCCC1 do in these assays?
CTSL1 counter-1: inactive; Rin1 Abl inh: inactive; Calb FLC: inactive; PfM18AAP inh-1: inactive

Results for C1CCN(CCCNC2C3CC4CC(C3)CC2C4)C1 (centres undefined) ?
CTSL1 counter-1: inactive; Rin1 Abl inh: inactive; Calb FLC: inactive; PfM18AAP inh-1: inactive

What do the screens show for `O=C(CSc1ncn[nH]1)c1ccccc1`?
CTSL1 counter-1: inactive; Rin1 Abl inh: inactive; Calb FLC: inactive; PfM18AAP inh-1: 42; PfM18AAP inh-2: 53; CTSL1 counter-2: inactive
